Screens deposited in PubChem BioAssay by National Center for Advancing Translational Sciences (NCATS).
HCMV inh: qHTS Assay for inhibitors of the human cytomegalovirus (HCMV); activity change, negative = inhibition, % at 57.5 µM; 410,000 compounds, 4.5% hits; HFF cells, HCMV-luciferase reporter, 72 h; active compounds read low; AID 1259415, 2018; in the data active means activity change below about -60%; inconclusive means no clear call, values can overlap the other calls; inactive means above about -39%
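Human foreskin fibroblasts infected with luciferase-reporter HCMV at MOI 1 PFU/cell, compounds at two doses. Luciferase measured 72 h post infection; normalized to buffer-only basal and Salinomycin (10uM) controls.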
HCV inhibitor: qHTS Assay for Inhibitors of Hepatitis C Virus (HCV). Huh7.5.1 HCVcc-Cre infection, luciferase reporter, 44 h. Potency, µM (titrated, usually from 41.8 µM), inactives show top-dose activity change, negative = inhibition, hits mostly inhibitors. AID 651820, 2012. 340,000 compounds, 3.4% hits; further: potency means the concentration at half of the fitted maximal effect
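Cells seeded at 1,000/well and cultured 4 h, then compounds added followed by HCVcc-Cre virus (~0.5 moi). After 44 h further culture, luciferase substrate was added, plates held 15 min at room temperature, and luminescence read for 15 sec.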
Pf growth 96h: Primary qHTS for delayed death inhibitors of the malarial parasite plastid, 96 hour incubation; Potency, µM (titrated, usually from 28.7 µM), for the others: at the highest dose activity change, negative = inhibition, usual class: inhibitors; AID 504834, 2011; P. falciparum luciferase reporter growth, 96 h; 320,000 compounds, 6.9% hits; further: potency means the concentration at half of the fitted maximal effect
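Readout is luminescence from an integrated firefly luciferase in P. falciparum. Red cells, 2% hematocrit and 0.05% parasitemia final, were cultured with compound through two parasite generations (96 hours) at 37 C, 5% CO2.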
Pf growth 48h: Primary qHTS for delayed death inhibitors of the malarial parasite plastid, 48 hour incubation. P. falciparum luciferase growth in erythrocytes, 48 h. Potency, µM (series often up to 28.7 µM), for the others: at the top dose activity change, negative = inhibition, actives largely listed as inhibitors. 310,000 compounds, 5.9% hits. AID 504832, 2011; further: potency means the concentration at half of the fitted maximal effect
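Erythrocytes infected with P. falciparum carrying an integrated firefly luciferase reporter (2% hematocrit, 0.1% parasitemia final) were exposed to compounds in RPMI 1640 with 0.5% Albumax at 37 C, 5% CO2. Growth inhibition was scored as reduced luminescence.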
* marks the source's active call; other numbers are inactive results; ? = inconclusive; . = not tested or not shown. In the library only some 13% were active in any assay of this set; here they are far more common. Unless noted, the call rests on the fitted dose curve; in most records, active means well fitted inhibition curve with a large enough effect; inconclusive means small, poorly fitted or top-dose-only effect, or another doubt; inactive means no such curve, though single readings can be large or run the other way. On the % scale 0 is the no-effect control and ±100 the full control effect.

SMILES	HCMV inh	HCV inhibitor	Pf growth 96h	Pf growth 48h
Cc1cccc(NC(=O)Cn2c(=O)oc3cc(S(=O)(=O)N4CCCCCC4)ccc32)c1	-32	.	.	.
C[C@@H](C(=O)NC1CCCCC1)N1C(=O)N2CCc3c([nH]c4ccccc34)[C@@]2(C)C1=O	10	0.56µM*	?	45%
Cc1ccccc1NC(=O)Cn1c(=O)n(CCC(=O)NCc2ccc3c(c2)OCO3)c(=O)c2sccc21	17	.	.	.
COc1ccccc1NS(=O)(=O)c1cc(C(=O)N2CCCC2)ccc1F	-9	-9%	?	3.3µM*
CCc1nc2ccc(C(=O)NCCCn3ccnc3)cn2c1N(C)Cc1ccc(N(C)C)cc1	-9	.	.	.
O=C(NC(=S)Nc1ccc(N2CCCCC2)c(Cl)c1)c1ccc2c(c1)OCCO2	-63*	3.5µM*	?	?
Cc1ccc(C(=O)COC(=O)COc2ccccc2[N+](=O)[O-])s1	-101*	30%	12%	5%
CC(=O)Nc1sc2c(c1C#N)CCCC2	49	11µM*	?	6%
COc1ccc(NC(=O)c2sc3nc(C)c(C(=O)Nc4ccc(C)cc4C)c(-c4sccc4C)c3c2N)cc1	-20	.	.	.
Cn1c(=O)[nH]c(=O)c2c1nc(Br)n2CCCSc1nc2ccccc2o1	-61*	?	.	-23%
O=C(NCCOc1ccccc1)c1ccccc1Cl	?	1%	20%	108%
COc1ccc(OC)c(NC(=S)N2CCN(Cc3ccccc3)CC2)c1	-39	-5%	18%	-1%
COc1ccc(/C=N/Nc2cc(C)nc3ccc(OC)cc23)c(OC)c1	-105*	10µM*	?	?
c1cncc(C(c2nnnn2C2CCCC2)N2CCCC2)c1 (centres undefined)	-19	5%	9.3µM*	-26%
CC(C)c1ccc(COC(=O)CN2C(=O)NC3(CCCCC3C)C2=O)cc1 (centres undefined)	0	14µM*	28%	?
O=C(/C=C/c1cccs1)Nc1nc(-c2ccccc2)cs1	-15	22µM*	-29%	?
O=C(CSc1nnc(-c2ccccc2)o1)Nc1ccccc1F	?	17%	17%	.
COc1ccc(-c2ccc(C(=O)NCc3ccncc3)c3occc23)c(C)c1	-91*	.	.	.
CC/C(=N\NC(=O)c1nnn(-c2nonc2N)c1-c1ccc2c(c1)OCO2)c1ccccc1	-27	15%	?	?
CSc1ccc(-c2nc3c(C)cccn3c2Nc2ccc3c(c2)OCCO3)cc1	-18	.	.	.
Cc1ccccc1-c1noc(CSc2nc(-c3ccc(F)cc3)cc(=O)[nH]2)n1	0	.	.	.
CC1CCC(C(C)C)C(OCC(O)CN2CCCC(C)C2)C1 (centres undefined)	?	?	13µM*	?
CCOc1ccc(NC(=O)Cn2cc(C(=O)c3ccc(CC)cc3)c(=O)c3ccc(C)nc32)cc1	-1	.	.	.
Cc1ccc(CSc2nc3c(c(SCC(=O)O)n2)CCCC3)cc1	-34	12%	-9%	7%
O=C(Cc1cccs1)Nc1cccc(-c2nnc(-c3ccco3)o2)c1	?	-27%	-16%	?
SMILES	HCMV inh	HCV inhibitor	Pf growth 96h	Pf growth 48h
COc1cccc(NC(=O)Cn2c(=O)n(-c3ccc(Cl)cc3)c(=O)c3oc4ccccc4c32)c1	18	.	.	.
O=C(NCc1ccco1)C(=O)NN=Cc1ccccc1O	-25	.	.	.
Cc1ccc(SCCNC(=O)c2ccc(C)c([N+](=O)[O-])c2)cc1	4	-26%	-21%	-17%
COc1ccc(Cl)c(N2CCN(CCCNC(=O)Nc3ccc(C)cc3)CC2)c1	-9	?	.	13µM*
Cc1ccc(-n2nnnc2SCC(=O)c2c(N)n(C3CC3)c(=O)[nH]c2=O)c(C)c1	16	3%	5.9µM*	10µM*
Cc1ccc2nc(SCc3nc(-c4ccccc4C)no3)[nH]c2c1	-35	.	.	.
Cc1ccc2c(c1)Oc1ccc(NC(=O)CCCl)cc1C(=O)N2	-90*	?	0.29µM*	?
O=C(Nc1ccc2nc3n(c(=O)c2c1)CCCCC3)C(=O)N1CCN(c2ccccc2)CC1	?	-9%	?	1.3µM*
CCOc1ccc(CNC(=O)CCS(=O)(=O)c2cc3c4c(c2)CCN4C(=O)CC3)cc1	-4	.	.	.
CC(C)CCCC(C)NC(C)C (centres undefined)	.	.	10%	-1%
COc1cc2c(c(OC)c1OC)-c1ccc(NC(=O)c3ccc(F)cc3)c(=O)cc1[C@@H](NC(C)=O)CC2	-22	?	?	?
CCN(CC)c1ccc(NC(=O)c2ccccn2)cc1S(=O)(=O)Nc1ccccc1OC	-21	-29%	10µM*	5.9µM*
C/C(=N\NC(=O)COc1ccccc1-c1ccccc1)c1ccccn1	-98*	5µM*	?	2.1µM*
CCn1c(C)c(P(c2ccccc2)c2ccccc2)[n+]2ccccc12	-61*	-15%	8.3µM*	1.5µM*
O=C(O)/C=C/C(=O)c1ccc(O)cc1	-26	11%	0.93µM*	?
C/C(CCc1ccco1)=N/NC(=O)CCC(=O)Nc1cccc(Cl)c1	-30	2%	24%	-8%
COc1ccc(CCNC(=O)c2cc3sccc3n2Cc2ccc(Cl)cc2)cc1OC	-37	.	.	.
Nc1c(-c2ccc(C(F)(F)F)cc2)nc2ncccn12	-17	.	.	.
COc1ccccc1NC(=O)COc1coc(CN2CCN(c3ccccc3)CC2)cc1=O	-34	-15%	?	13µM*
O=C1/C(=C/c2cccc(Br)c2)SC(=S)N1CCC(=O)N(CCO)c1ccccc1	-104*	-17%	-20%	-19%
Cc1ccc(CSc2nc3cccnc3n2Cc2ccc(C(=O)NCc3ccco3)cc2)cc1	68	.	.	.
Oc1ccccc1-c1cc(C(F)(F)F)[nH]n1	.	.	9.3µM*	?
COc1ccc(-c2c(C#N)c(N)nc3c2CCCCCC3)cc1OC	-33	10%	-20%	.
COc1ccc(C2Nc3ccccc3C(=O)N2c2ccccc2)cc1Cn1cc([N+](=O)[O-])cn1 (centres undefined)	-37	-29%	5.2µM*	13µM*
COc1cnc(-c2ccccn2)nc1N(C)c1ccccc1	-98*	10µM*	0.93µM*	0.93µM*
Fc1ccc(Nc2nc(SCc3ccccc3F)nc3ccccc23)cc1	-86*	.	.	.
CCOC(=O)c1nn(-c2ccc(F)cc2)c(C)c1C(C)=O	-79*	8%	.	3%
N=c1c2c(-c3ccccc3)c(-c3ccccc3)oc2ncn1CCCN1CCOCC1	12	?	12µM*	13µM*
